High-throughput results from PubChem BioAssay.
This is a sample that favours compounds with a hit; in the whole collection about 3.3% have one here.
pS6 MEF inh – reduces mTORC1 signaling in Tsc2 and p53 null MEF cells | 44,000 tested, 0.78% active | Tsc2-/- p53-/- MEF, phospho-rpS6 immunofluorescence/PI, 24 h | Potency, µM (doses to about 38.3 µM), hits mostly inhibitors; further: nearly all actives have a fitted effect of over 50% in size
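Read-out: phospho-S6 Alexa-488 intensity over PI intensity per well, scored as % active cells using thresholds from rapamycin (7.5 nM) and DMSO controls. Tsc2-/-, p53-/- MEFs exposed to compound for 24 h; PI cell count recorded as viability.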
S16 viability – toxic to S16 Pmp22-F2sN Schwann cells; 43,000 tested, 0.48% active; AID 1508642; Potency, µM (top dose mostly 57.5 µM), usual class: cytotoxic; S16 Pmp22-F2sN Schwann cells viability, CellTiter-Glo, 24 h; further: nearly all actives have a fitted effect of over 65% in size
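S16 Pmp22-F2sN Schwann cells (500-1,000/well) in phenol-red-free DMEM with 10% FBS received 23 nL compound by pin tool for 24 h at 37 °C. Viability was then read as CellTiter-Glo luminescence after 15 min at room temperature.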
HTT-AS promoter – HTT-AS promoter activation; 48,000 tested, 0.24% active; Potency, µM (series often up to 57.5 µM), usual class: activators; HEK293 HTT-AS promoter firefly luciferase reporter, 24 h; response scale: percent change from vehicle, -100% = no light; further: nearly all actives have a fitted effect of over 55% in size
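HEK293 luciferase promoter-reporter cells (2,500/well) plated 24 h, then compounds added at up to 57.5 uM final for 24 h at 37 °C. Firefly luminescence by Dual-Glo, normalized to vehicle (0%) and zero RLU (-100%).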
PMP22 txn prim – modulates PMP22 transcription in S16 Schwann cells; Potency, µM (series often up to 57.5 µM), hits mostly inhibitors; S16 Pmp22-F2sN Schwann cells (luciferase reporters placed in the Pmp22 gene), FLuc/NLuc coincidence luminescence, 24 h; 43,000 tested, 2% active; AID 1508649; active means clear falling dose curves in both reporters; inconclusive means both reporters move, but less clearly or upward; inactive means either reporter flat; the % is the NLuc reporter signal
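qHTS, 1536-well. Cells seeded, compounds added by pin tool, 24 h 37C. Nano-Glo reagent 1 (lysis/FLuc), 10 min RT, read; Stop&Glo, 10 min RT, read NLuc.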
FH mod – Identification of activators of human fumarate hydratase by quantitative high-throughput screening; Fumarate hydratase, mitochondrial (Homo sapiens), P07954; FH coupled MDH/diaphorase resazurin fluorescence, 15 min; Potency, µM (titrated, usually from 79.9 µM), actives largely listed as inhibitors; 54,000 tested, 0.22% active; AID 1347055, 2019; further: the screen sought activators but most active calls are inhibition curves; nearly all actives have a fitted effect of over 45% in size
HTT prom inh – inhibitors of huntingtin promoter activity | HEK293 HTT promoter firefly luciferase reporter, 24 h | Potency, µM (top dose mostly 57.5 µM), most hits filed as inhibitors | 48,000 tested, 0.93% active | AID 1508623; further: nearly all actives have a fitted effect of over 50% in size
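HEK293 luciferase promoter-reporter cells (2,500/well) plated 24 h, then compounds added at up to 57.5 uM final for 24 h at 37 °C. Firefly luminescence by Dual-Glo, normalized to vehicle (0%) and zero RLU (-100%).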
NLuc sat counter – inhibits NanoLuc at saturating substrate, PMP22 counter-screen | shares compounds with PMP22 txn prim | Secreted NLuc enzyme (filtered S16 cell medium), Nano-Glo luminescence | Potency, µM (highest dose often 57.5 µM), most hits filed as inhibitors | 690 tested, 4% active
NLuc Km ctr – counter-screen for PMP22 expression modulators: NanoLuc inhibition at Km; 690 tested, 5% active; secreted NLuc enzyme, coelenterazine luminescence, Km conditions; shares compounds with PMP22 txn prim; Potency, µM (doses to about 57.5 µM), hits mostly inhibitors
FLuc counter – inhibits firefly luciferase, PMP22 counter-screen. purified P. pyralis FLuc, luminescence, 10 min. 690 tested, under 10 active. shares compounds with PMP22 txn prim. Potency, µM (titrated, usually from 57.5 µM), hits mostly inhibitors. AID 1508640
Target sequence (P08659 whole entry, looked up): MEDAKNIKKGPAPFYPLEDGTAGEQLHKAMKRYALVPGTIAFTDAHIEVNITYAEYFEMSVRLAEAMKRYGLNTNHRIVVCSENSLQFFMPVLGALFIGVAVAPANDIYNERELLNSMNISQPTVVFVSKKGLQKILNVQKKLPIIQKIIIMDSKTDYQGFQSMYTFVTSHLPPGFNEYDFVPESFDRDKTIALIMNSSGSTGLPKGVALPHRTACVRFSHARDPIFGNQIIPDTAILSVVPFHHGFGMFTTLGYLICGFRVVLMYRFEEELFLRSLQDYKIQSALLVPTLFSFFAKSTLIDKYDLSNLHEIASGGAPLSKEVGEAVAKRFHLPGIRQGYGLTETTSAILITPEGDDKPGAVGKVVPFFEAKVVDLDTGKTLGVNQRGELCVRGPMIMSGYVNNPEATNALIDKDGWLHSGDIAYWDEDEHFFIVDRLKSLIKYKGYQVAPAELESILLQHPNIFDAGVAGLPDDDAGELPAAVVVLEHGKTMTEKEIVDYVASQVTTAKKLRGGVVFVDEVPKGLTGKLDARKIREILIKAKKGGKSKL
S16 F2sN tox cnf – S16 Schwann cell cytotoxicity, confirmatory | shares compounds with PMP22 txn prim | S16 Schwann cells viability, CellTiter-Glo ATP luminescence, 24 h | Potency, µM (highest dose often 57.5 µM), usual class: cytotoxic | 690 tested, 7% active
PMP22 txn conf – confirmation of modulators of PMP22 gene transcription in S16 cells. Potency, µM (series often up to 57.5 µM), actives largely listed as inhibitors. AID 1508646. shares compounds with PMP22 txn prim. S16 Schwann cells Pmp22-F2sN, dual luciferase, 24 h. 690 tested, 22% active; active means clear falling dose curves in both reporters; inconclusive means both reporters move, but less clearly or upward; inactive means either reporter flat; the % is the FLuc reporter signal
Numbers stand for hits; - = inactive; ? = inconclusive; . = no result shown. Unless noted, the call rests on the fitted dose curve; in most records, active means well fitted curve in the direction sought with a large enough effect; inconclusive means small, poorly fitted or top-dose-only effect, or another doubt; inactive means no such curve, though single readings can be large; an effect the other way counts as inactive or inconclusive.

SMILES	pS6 MEF inh	S16 viability	HTT-AS promoter	PMP22 txn prim	FH mod	HTT prom inh	others
CN(C)Cc1cccc(N=C(c2ccccc2)c2c(O)[nH]c3cc(C(N)=O)ccc23)c1	.	.	.	.	-	.
COC(=O)c1c(-c2ccc(Cl)cc2)noc1N1CCN(c2ccc(C)cc2C)CC1	-	?	-	10µM	-	-	NLuc sat counter=-;NLuc Km ctr=-;FLuc counter=-;S16 F2sN tox cnf=?;PMP22 txn conf=19.3µM
COc1cc(C2C(C(=O)OC(C)C)=C(C)N=C3SCCC(=O)N32)ccc1OCc1ccccc1 (centres undefined)	-	-	-	20µM	-	?	NLuc sat counter=-;NLuc Km ctr=-;FLuc counter=-;S16 F2sN tox cnf=?;PMP22 txn conf=-
Cc1cccc(C)c1Nc1sc(C(=O)c2ccccc2)c(N)c1S(=O)(=O)c1ccccc1	-	-	-	6.7µM	-	?	NLuc sat counter=-;NLuc Km ctr=-;FLuc counter=-;S16 F2sN tox cnf=-;PMP22 txn conf=?
COc1ccc(NC(=O)c2ccc3c(c2)c(C)c(C)n3Cc2ccc(F)cc2)cc1	?	-	-	15µM	-	?	NLuc sat counter=-;NLuc Km ctr=-;FLuc counter=-;S16 F2sN tox cnf=-;PMP22 txn conf=-
COC(=O)c1ccc(CSc2nc3c([nH]c4ccccc43)c(=O)n2-c2cccc(OC)c2)o1	-	-	-	-	-	?
CCOc1cc(-c2nnc(SCC(=O)NCc3ccccc3)nc2-c2ccc(OC)c(OCC)c2)ccc1OC	-	-	-	8.91µM	-	?	NLuc sat counter=?;NLuc Km ctr=?;FLuc counter=-;S16 F2sN tox cnf=-;PMP22 txn conf=?
CN1CCC(c2c(O)cc(O)c3c(=O)cc(-c4ccccc4Cl)oc23)C(O)C1 (centres undefined)	.	.	.	.	-	.
O=C(Nc1ccc(F)cc1)c1ncn(-c2ccccc2)n1	-	-	?	?	-	-
COC(=O)c1c(NC(=O)c2ccc(S(=O)(=O)N3CCCCC3)cc2)sc2c1CCN(C)C2	4.1µM	?	-	?	?	-
Cn1c(=O)n(C)c2cc(N3CCOCC3)c(NS(=O)(=O)c3ccc(C(C)(C)C)cc3)cc21	-	?	-	-	?	-
Cn1cc(CN(C(=O)Nc2ccc(Cl)c(Cl)c2)C2CCCCC2)c2ccccc21	-	-	?	-	-	-
Cc1ccc(S(=O)(=O)Nc2cc3c(cc2N2CCOCC2)n(C)c(=O)n3C)cc1	-	.	.	.	.	.
Cc1nc(-c2ccc(C)c(S(=O)(=O)N3CCC(C(=O)Nc4ccc(Cl)cc4)CC3)c2)no1	?	?	-	?	-	?
COc1ccc(C(=O)NCC(c2cccnc2)N2CCN(c3ccccc3)CC2)cc1 (centres undefined)	?	-	-	?	-	?
CCOc1ccc(CCNCc2c(C(=O)O)n(Cc3ccc(C)cc3)c3cc(OC)ccc23)cc1	12µM	-	-	?	?	?
CCCCn1cc2c(c1-c1ccccc1Br)c(=O)n(C)c(=O)n2C	-	-	-	15µM	-	-	NLuc sat counter=?;NLuc Km ctr=-;FLuc counter=-;S16 F2sN tox cnf=-;PMP22 txn conf=-
COc1ccc(C)cc1NC(=O)c1cc(S(=O)(=O)N2CCN(c3cccc(C)c3C)CC2)ccc1F	?	-	-	?	-	-	NLuc sat counter=-;NLuc Km ctr=-;FLuc counter=-;S16 F2sN tox cnf=-;PMP22 txn conf=-
